Results reported in the supplement of paper PMC10849652.
Targets with a hit are over-represented here; the source holds about 8,800 in all. About 0.5% of all pairs of compound and target were hits.

How the values were obtained:
Experiment in all cases: log2 fold change, soluble protein after heating vs DMSO (PISA); higher = thermal stabilisation; K562 lysate, 10 uM; active = over 0.2 and 3.5 SD of the protein, either way, in both replicates (recomputed)
alvocidib = compound: CN1CC[C@H](c2c(O)cc(O)c3c(=O)cc(-c4ccccc4Cl)oc23)[C@H](O)C1 [alvocidib]
Method in brief: (§1)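 Soluble protein was defined as the supernatant remaining after 21,000xg for 90 min, following pooling of heated aliquots and adjustment to 0.5% NP-40 at 4°C. Before that, crude K562 extract at 1 mg/mL protein in PBS pH 7.4 with 1 mM MgCl2 was treated with 10 μM compound for 30 min and heated for 3 min across 48°C-58°C. Quantification used TMTpro 16plex LC-MS/MS with channel sums equalised, and values are log-two fold changes in thermal stability relative to solvent controls from duplicates.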

Tubastatin A = compound: CN1CCc2c(c3ccccc3n2Cc2ccc(C(=O)NO)cc2)C1 [Tubastatin A]
Method in brief: as §1

[1] = compound: CNC(=O)C1=CC=CC=C1NC2=NC(=NC=C2Cl)NC3=C(C=C(C=C3)N4CCOCC4)OC
Method in brief: as §1

defactinib = compound: CNC(=O)c1ccc(Nc2ncc(C(F)(F)F)c(NCc3nccnc3N(C)S(C)(=O)=O)n2)cc1 [defactinib]
Method in brief: as §1

[2] = compound: CNc1nc(-c2ccc3c(N)n[nH]c3c2)cc(N2C[C@@H](C(=O)NC3CCCCC3)CC[C@H]2C)n1
Method in brief: as §1

encorafenib = compound: COC(=O)N[C@@H](C)CNc1nccc(-c2cn(C(C)C)nc2-c2cc(Cl)cc(NS(C)(=O)=O)c2F)n1 [encorafenib]
Method in brief: as §1

[3] = compound: COC(=O)[C@H](CCSC)NC(=O)C1=C(C=C(C=C1)NC[C@H](CS)N)C2=CC=CC=C2
Method in brief: as §1

alisertib = compound: COc1cc(Nc2ncc3c(n2)-c2ccc(Cl)cc2C(c2c(F)cccc2OC)=NC3)ccc1C(=O)O [alisertib]
Method in brief: as §1

[4] = compound: COc1cc2nc(-c3cc(F)ccc3O)nc(N[C@@H]3CNC[C@H]3C(C)(C)O)c2cc1OC
Method in brief: as §1

gefitinib = compound: COc1cc2ncnc(Nc3ccc(F)c(Cl)c3)c2cc1OCCCN1CCOCC1 [gefitinib]
Method in brief: as §1

Measured: log2 fold change

SYNE2 isoform 2 (UniProt Q8WXH0)
inactive: alvocidib -0.415 | Tubastatin A 0.143 | [1] -0.117 | defactinib -0.139 | [2] -0.003 | encorafenib -0.036 | [3] 0.004 | alisertib 0.037 | [4] 0.034 | gefitinib -0.059

SKA2 (UniProt Q8WVK7)
Sequence of UniProt Q8WVK7 (Q8WVK7 whole entry, looked up): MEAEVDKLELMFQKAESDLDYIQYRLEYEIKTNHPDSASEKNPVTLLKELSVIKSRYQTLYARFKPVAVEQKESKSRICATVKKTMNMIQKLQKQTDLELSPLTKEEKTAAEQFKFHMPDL
inactive: alvocidib 0.003 | Tubastatin A -0.119 | [1] -0.077 | defactinib -0.014 | [2] -0.02 | encorafenib 0.032 | [3] -0.001 | alisertib 0.036 | [4] -0.009 | gefitinib 0.006

SUZ12 (UniProt Q15022)
inactive: alvocidib -0.004 | Tubastatin A -0.012 | [1] 0.009 | defactinib 0.049 | [2] 0.027 | encorafenib 0 | [3] 0.101 | alisertib -0.057 | [4] -0.062 | gefitinib 0.062

SYNRG (UniProt Q9UMZ2)
Sequence of UniProt Q9UMZ2 (Q9UMZ2 whole entry, looked up): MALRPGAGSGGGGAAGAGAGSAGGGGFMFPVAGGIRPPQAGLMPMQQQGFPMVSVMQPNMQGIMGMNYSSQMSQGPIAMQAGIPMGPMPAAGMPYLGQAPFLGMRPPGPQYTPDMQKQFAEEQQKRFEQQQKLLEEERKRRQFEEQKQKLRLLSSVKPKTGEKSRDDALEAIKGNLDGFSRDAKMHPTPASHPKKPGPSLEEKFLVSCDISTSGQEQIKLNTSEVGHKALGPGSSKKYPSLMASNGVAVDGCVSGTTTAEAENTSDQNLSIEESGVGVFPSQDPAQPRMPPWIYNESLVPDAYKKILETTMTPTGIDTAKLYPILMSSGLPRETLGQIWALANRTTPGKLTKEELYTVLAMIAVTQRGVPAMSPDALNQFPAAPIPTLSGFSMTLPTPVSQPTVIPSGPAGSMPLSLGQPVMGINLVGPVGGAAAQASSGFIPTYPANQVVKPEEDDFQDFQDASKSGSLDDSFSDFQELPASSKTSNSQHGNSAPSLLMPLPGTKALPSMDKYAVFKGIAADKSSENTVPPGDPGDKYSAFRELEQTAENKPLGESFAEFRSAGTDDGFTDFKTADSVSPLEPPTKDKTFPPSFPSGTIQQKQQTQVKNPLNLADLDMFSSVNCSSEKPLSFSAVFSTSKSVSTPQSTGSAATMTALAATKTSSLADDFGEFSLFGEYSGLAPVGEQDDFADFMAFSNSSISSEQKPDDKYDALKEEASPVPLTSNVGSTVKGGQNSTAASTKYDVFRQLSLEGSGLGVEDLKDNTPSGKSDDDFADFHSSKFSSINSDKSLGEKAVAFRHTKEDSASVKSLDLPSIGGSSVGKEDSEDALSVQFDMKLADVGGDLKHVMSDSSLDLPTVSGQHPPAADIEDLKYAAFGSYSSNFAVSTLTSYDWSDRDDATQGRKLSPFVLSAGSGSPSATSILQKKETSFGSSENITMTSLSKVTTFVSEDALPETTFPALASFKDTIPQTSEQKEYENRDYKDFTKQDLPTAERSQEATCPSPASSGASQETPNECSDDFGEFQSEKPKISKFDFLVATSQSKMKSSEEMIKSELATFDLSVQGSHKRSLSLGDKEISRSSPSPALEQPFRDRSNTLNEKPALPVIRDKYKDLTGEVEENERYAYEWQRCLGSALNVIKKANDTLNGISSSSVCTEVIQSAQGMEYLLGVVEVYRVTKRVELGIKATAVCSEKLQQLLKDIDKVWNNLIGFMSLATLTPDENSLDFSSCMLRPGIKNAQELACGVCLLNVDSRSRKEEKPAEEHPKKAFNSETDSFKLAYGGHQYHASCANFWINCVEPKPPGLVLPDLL
inactive: alvocidib 0.026 | Tubastatin A -0.016 | [1] -0.021 | defactinib 0.015 | [2] 0.002 | encorafenib -0.004 | [3] 0.024 | alisertib 0.033 | [4] 0.003 | gefitinib -0.006

SSB (UniProt E7ERC4)
inactive: alvocidib 0.132 | Tubastatin A 0.154 | [1] -0.072 | defactinib -0.285 | [2] -0.023 | encorafenib 0.081 | [3] 0.013 | alisertib -0.091 | [4] 0.095 | gefitinib 0.072

TARBP1 (UniProt Q13395)
Sequence of UniProt Q13395 (Q13395 whole entry, looked up): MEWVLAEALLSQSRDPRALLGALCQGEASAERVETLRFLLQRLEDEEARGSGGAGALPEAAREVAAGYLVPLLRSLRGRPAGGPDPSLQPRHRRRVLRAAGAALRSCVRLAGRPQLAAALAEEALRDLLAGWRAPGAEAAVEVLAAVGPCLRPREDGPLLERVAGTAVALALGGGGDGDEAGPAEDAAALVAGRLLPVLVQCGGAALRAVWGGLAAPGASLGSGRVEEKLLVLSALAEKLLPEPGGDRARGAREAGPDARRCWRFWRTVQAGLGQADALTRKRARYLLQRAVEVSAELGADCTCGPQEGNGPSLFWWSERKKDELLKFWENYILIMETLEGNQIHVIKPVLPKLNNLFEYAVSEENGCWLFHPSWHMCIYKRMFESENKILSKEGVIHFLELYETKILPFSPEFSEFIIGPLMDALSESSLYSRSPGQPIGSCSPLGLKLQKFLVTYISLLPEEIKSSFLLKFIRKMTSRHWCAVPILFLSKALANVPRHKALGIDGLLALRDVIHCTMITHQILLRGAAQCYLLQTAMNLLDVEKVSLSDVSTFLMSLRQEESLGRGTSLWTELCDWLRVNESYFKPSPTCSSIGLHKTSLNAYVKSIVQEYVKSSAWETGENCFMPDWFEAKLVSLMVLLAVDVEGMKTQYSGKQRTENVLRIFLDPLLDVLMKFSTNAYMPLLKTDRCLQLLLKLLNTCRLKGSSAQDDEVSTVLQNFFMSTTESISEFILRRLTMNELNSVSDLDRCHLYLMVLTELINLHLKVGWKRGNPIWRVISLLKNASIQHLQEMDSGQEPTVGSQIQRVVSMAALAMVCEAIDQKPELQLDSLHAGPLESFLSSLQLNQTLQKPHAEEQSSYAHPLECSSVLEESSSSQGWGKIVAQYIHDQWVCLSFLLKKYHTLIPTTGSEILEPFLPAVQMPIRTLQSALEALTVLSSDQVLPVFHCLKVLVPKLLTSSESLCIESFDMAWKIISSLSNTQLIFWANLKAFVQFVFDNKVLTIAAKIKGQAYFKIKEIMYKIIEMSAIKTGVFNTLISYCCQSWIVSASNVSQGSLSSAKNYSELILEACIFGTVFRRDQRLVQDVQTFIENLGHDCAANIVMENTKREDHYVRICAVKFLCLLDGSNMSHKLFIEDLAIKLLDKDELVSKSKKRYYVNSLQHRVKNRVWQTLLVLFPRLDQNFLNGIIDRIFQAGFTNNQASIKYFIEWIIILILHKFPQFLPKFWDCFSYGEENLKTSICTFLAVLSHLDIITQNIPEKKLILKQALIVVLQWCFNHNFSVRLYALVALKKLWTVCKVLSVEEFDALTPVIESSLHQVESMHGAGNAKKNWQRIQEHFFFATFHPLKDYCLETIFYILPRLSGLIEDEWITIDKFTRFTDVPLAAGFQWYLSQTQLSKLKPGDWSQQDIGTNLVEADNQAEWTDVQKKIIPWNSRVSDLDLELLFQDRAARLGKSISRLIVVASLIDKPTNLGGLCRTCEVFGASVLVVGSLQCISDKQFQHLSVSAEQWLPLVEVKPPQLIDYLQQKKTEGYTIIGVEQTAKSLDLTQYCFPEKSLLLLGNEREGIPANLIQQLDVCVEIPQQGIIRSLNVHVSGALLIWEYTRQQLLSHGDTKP
inactive: alvocidib 0.009 | Tubastatin A -0.118 | [1] -0.066 | defactinib -0.034 | [2] 0.047 | encorafenib 0.073 | [3] -0.236 | alisertib 0.018 | [4] -0.004 | gefitinib 0.011

SRRT (UniProt Q9BXP5)
inactive: alvocidib 0.014 | Tubastatin A -0.195 | [1] 0.008 | defactinib -0.013 | [2] -0.02 | encorafenib 0.024 | [3] 0.202 | alisertib 0.03 | [4] -0.01 | gefitinib 0.009

STK4 (UniProt Q13043)
inactive: alvocidib 0.011 | Tubastatin A -0.095 | [1] 0.365 | defactinib 0.231 | [2] 0 | encorafenib -0.073 | [3] -0.055 | alisertib 0.051 | [4] 0.257 | gefitinib 0.002

SMARCA4 (UniProt P51532)
inactive: alvocidib 0.004 | Tubastatin A -0.078 | [1] -0.007 | defactinib 0.002 | [2] -0.003 | encorafenib 0.021 | [3] 0.056 | alisertib 0.019 | [4] -0.002 | gefitinib -0.001

SLC26A6 (UniProt Q9BXS9)
Sequence of UniProt Q9BXS9 (Q9BXS9 whole entry, looked up): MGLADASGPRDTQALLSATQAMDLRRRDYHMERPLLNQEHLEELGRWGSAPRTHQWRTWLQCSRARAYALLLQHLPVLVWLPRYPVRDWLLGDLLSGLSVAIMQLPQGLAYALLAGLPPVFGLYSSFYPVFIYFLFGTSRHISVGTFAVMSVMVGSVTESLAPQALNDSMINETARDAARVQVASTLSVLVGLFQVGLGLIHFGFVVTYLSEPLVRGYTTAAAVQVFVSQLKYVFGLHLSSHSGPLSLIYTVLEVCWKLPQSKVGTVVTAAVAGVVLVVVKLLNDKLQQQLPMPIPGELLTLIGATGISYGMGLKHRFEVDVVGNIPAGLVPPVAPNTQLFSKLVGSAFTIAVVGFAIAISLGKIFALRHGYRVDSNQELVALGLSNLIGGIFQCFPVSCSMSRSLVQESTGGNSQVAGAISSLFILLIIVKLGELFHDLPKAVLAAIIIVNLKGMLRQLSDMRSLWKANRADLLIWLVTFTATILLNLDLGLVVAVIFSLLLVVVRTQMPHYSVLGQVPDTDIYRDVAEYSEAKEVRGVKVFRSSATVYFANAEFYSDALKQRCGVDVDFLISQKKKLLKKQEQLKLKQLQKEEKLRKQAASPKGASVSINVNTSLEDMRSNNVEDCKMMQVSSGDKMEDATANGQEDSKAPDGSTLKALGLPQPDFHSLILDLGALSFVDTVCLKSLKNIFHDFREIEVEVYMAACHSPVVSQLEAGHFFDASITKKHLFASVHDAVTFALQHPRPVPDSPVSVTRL
inactive: alvocidib -0.095 | Tubastatin A -0.05 | [1] -0.004 | defactinib 0.055 | [2] 0.086 | encorafenib -0.016 | [3] -0.111 | alisertib 0.06 | [4] -0.056 | gefitinib -0.022

SMAP2 (UniProt Q8WU79)
inactive: alvocidib 0.017 | Tubastatin A -0.002 | [1] -0.058 | defactinib 0.024 | [2] -0.086 | encorafenib 0.047 | [3] -0.037 | alisertib -0.004 | [4] 0.01 | gefitinib -0.03

TAPT1 (UniProt Q6NXT6)
Sequence of UniProt Q6NXT6 (Q6NXT6 whole entry, looked up): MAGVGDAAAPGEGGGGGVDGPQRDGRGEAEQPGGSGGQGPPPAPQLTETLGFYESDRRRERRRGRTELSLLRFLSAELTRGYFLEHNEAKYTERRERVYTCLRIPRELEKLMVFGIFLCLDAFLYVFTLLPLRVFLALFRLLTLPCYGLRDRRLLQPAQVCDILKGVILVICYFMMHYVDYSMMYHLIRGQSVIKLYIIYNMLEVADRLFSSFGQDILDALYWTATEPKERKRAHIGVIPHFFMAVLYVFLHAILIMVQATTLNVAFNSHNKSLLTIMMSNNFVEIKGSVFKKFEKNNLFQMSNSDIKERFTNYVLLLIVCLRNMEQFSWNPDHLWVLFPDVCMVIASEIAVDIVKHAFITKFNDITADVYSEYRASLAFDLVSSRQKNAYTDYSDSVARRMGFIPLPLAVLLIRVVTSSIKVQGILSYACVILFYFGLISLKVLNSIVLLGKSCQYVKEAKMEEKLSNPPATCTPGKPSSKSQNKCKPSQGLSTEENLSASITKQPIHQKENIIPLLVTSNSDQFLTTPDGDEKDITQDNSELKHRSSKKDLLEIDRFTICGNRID
inactive: alvocidib -0.101 | Tubastatin A 0.037 | [1] -0.086 | defactinib 0.047 | [2] 0.056 | encorafenib 0.053 | [3] -0.074 | alisertib -0.016 | [4] -0.006 | gefitinib 0.055

STOML2 (UniProt Q9UJZ1)
Sequence of UniProt Q9UJZ1 (Q9UJZ1 whole entry, looked up): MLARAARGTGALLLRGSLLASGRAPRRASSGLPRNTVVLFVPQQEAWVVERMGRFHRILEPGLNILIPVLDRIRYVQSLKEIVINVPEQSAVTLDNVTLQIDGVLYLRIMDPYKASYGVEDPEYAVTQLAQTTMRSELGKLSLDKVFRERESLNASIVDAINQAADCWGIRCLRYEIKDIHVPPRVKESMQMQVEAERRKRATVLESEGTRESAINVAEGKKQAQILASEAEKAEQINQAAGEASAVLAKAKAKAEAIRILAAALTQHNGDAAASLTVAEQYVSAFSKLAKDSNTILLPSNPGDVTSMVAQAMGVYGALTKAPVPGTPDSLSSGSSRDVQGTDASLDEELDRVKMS
inactive: alvocidib -0.017 | Tubastatin A 0.095 | [1] -0.009 | defactinib 0.017 | [2] 0.022 | encorafenib -0.007 | [3] -0.055 | alisertib -0.004 | [4] 0.052 | gefitinib 0.08

SLC27A4 (UniProt Q6P1M0)
inactive: alvocidib -0.019 | Tubastatin A -0.021 | [1] -0.009 | defactinib -0.157 | [2] -0.062 | encorafenib 0.135 | [3] 0.006 | alisertib 0.039 | [4] 0.062 | gefitinib -0.067

STK11IP (UniProt Q8N1F8)
inactive: alvocidib 0.013 | Tubastatin A -0.005 | [1] -0.025 | defactinib 0.041 | [2] -0.014 | encorafenib 0.053 | [3] 0.062 | alisertib -0.026 | [4] 0.025 | gefitinib 0.069
